In PubChem BioAssay (NCATS) one finds Potency and activity change, negative = cytotoxicity data, which are given here for 18 molecules.

Inconclusive results are not listed. Values without a mark were called inactive. Activity calls are given as the source filed them. Calls come from the whole dose curve; as a rule, active = well fitted curve in the direction sought with a large enough effect; inconclusive = small, poorly fitted or top-dose-only effect, or another doubt; inactive = no such curve, though single readings can be large; an effect the other way counts as inactive or inconclusive.

One test has as its system C33A. The test can be described thus: Primary qHTS to identify gynecologic anti-cancer compounds using libraries of approved drugs and bioactive compounds (AID 1345084). For activity change, negative = cytotoxicity: % is set by controls: 0 for no effect and ±100 for the full control effect. Note: nearly all actives have a fitted effect of over 55% in size. Particulars: Gynecologic cancer cell panel viability, ATPlite luminescence, 48 h; series mostly up to 57.5 µM. Put shortly:
(§1)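 ATP-based viability (ATPlite), 1,000 cells/well, 16 h pre-incubation, 48 h compound at 37 C, 5% CO2, 15 min RT before read.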

A further test relates to CAOV3. Described as above. To be noted: Gynecologic cancer cell panel viability, ATPlite luminescence, 48 h; series mostly up to 57.5 µM. Put shortly: as §1
The test system of the next test is CASKI. The test is described as above. To be noted: Gynecologic cancer cell panel viability, ATPlite luminescence, 48 h; series mostly up to 57.5 µM. The method in brief: as §1
In a further test the test system is Hek293T. The description is as above. To be noted: Gynecologic cancer cell panel viability, ATPlite luminescence, 48 h, control line for the selectivity index; series mostly up to 57.5 µM. The method in brief: as §1
A further test relates to JEG-3. The test is described as above. Particulars: Gynecologic cancer cell panel viability, ATPlite luminescence, 48 h; series mostly up to 57.5 µM. Put shortly: as §1
Another test concerns OV90. Described as above. Particulars: Gynecologic cancer cell panel viability, ATPlite luminescence, 48 h; series mostly up to 57.5 µM. Put shortly:
as §1

The test system of a further test is HeLa. Described as above. To be noted: Gynecologic cancer cell panel viability, ATPlite luminescence, 48 h; series mostly up to 57.5 µM. The method in brief: as §1
The nature of test [1]: qHTS assay to identify inhibitors of the type 1 interferon - major histocompatibility complex class I in skeletal muscle: Counter screen cell viability and HiBit confirmation (AID 1347412). Note: nearly all actives have a fitted effect of over 60% in size. To be noted: iHSKM muscle cells + IFN-b, HiBiT or CellTiter-Glo, 24 h; HiBiT. Put shortly:
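HLA-B*08:01–HiBiT knock-in immortalized human myoblasts (C25cl48) stimulated with 4.0 ng/ml human IFN-beta and dosed with compound in a 12-point 1:3 titration (top final 46 uM). After 24 hrs at 37 C, HiBiT lytic luminescence or CellTiter Glo ATP read out.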

A further test concerns SKOV3. The test can be described thus: Primary qHTS to identify gynecologic anti-cancer compounds using libraries of approved drugs and bioactive compounds (AID 1345084). For activity change, negative = cytotoxicity: % is set by controls: 0 for no effect and ±100 for the full control effect. Note: nearly all actives have a fitted effect of over 55% in size. To be noted: Gynecologic cancer cell panel viability, ATPlite luminescence, 48 h; series mostly up to 57.5 µM. The method in brief: as §1
In another test the test system is Tov112D. Described as above. Particulars: Gynecologic cancer cell panel viability, ATPlite luminescence, 48 h; series mostly up to 57.5 µM. Put shortly: as §1
For the next test, the system named is PA-1. Described as above. Particulars: Gynecologic cancer cell panel viability, ATPlite luminescence, 48 h; series mostly up to 57.5 µM. Put shortly:
as §1

For another test, the system named is Tov-21-G. The description is as above. To be noted: Gynecologic cancer cell panel viability, ATPlite luminescence, 48 h; series mostly up to 57.5 µM. Put shortly: as §1
For a further test, the system named is Es-2. The test is described as above. To be noted: Gynecologic cancer cell panel viability, ATPlite luminescence, 48 h; series mostly up to 57.5 µM. Put shortly: as §1
Potency is the fitted concentration of half-maximal effect.

Turning to `O=C(c1ccc(OC(F)F)c(C#Cc2ccccn2)c1)N1Cc2cccnc2C1`, the Potency entry with C33A, in the test with CAOV3, in the test with CASKI, in the test with Hek293T, with JEG-3 and with OV90 was “inactive” in each case.

As for `NC(=O)c1ccccc1Nc1ccnc(Nc2cccc(O)c2)n1`, in the test with C33A, the Potency entry was “inactive”. In addition, the Potency was 8.91 µM (active) with CAOV3, 12.6 µM (active) in the test with CASKI, 3.16 µM (active) with HeLa and 4.97 µM (active) in test [1].

On to `C=C1C(=O)O[C@@H]2[C@H]3C(C)=CC(=O)C3=C(C)[C@@H](OC(=O)/C(C)=C\C)[C@H](O)[C@@H]12`, for which the Potency result with C33A, in the test with CAOV3, with CASKI, with HeLa, in the test on JEG-3 and in the test on OV90 was “inactive” throughout. For the same molecule, the Potency result in the test on SKOV3 and with Tov112D was “inactive” each time.

On to `C=C(C(=O)O[C@H]1C/C(C)=C/CC/C(CO)=C/[C@H]2OC(=O)C(=C)[C@H]12)C(O)CO` (stereo not given in full), for which the Potency entry with C33A, with CAOV3, in the test on CASKI, with HeLa, in the test with Hek293T and in the test with OV90 was “inactive” each time. In addition, the Potency entry in the test on PA-1, in the test with SKOV3 and in the test with Tov112D was “inactive” each time.

With `C=C1CC(=O)C2OC2(C)CC2OC(=O)C(=C)C2C(O)C1OC(=O)/C(C)=C\C` (stereo not given), the Potency entry in the test on C33A, in the test with CAOV3, in the test with CASKI, with HeLa, with JEG-3 and in the test on OV90 was “inactive” throughout. Moreover, the Potency result with PA-1, with SKOV3 and with Tov112D was “inactive” throughout.

Consider `C=CC(=O)N1CCCN(c2cc(NCCC(=O)O)nc(-c3ccccn3)n2)CC1`, for which the Potency entry in the test with C33A, with CAOV3, in the test on CASKI, in the test on HeLa, in the test on Hek293T and with JEG-3 was “inactive” in each case. Besides, the Potency entry in the test with PA-1, with Tov-21-G and in the test on Tov112D was “inactive” in each case.

For the molecule `O=S(=O)(c1ccccc1)N(CC(F)(F)F)c1ccc(C(O)(C(F)(F)F)C(F)(F)F)cc1`, the Potency entry with C33A, with CAOV3, in the test with CASKI, in the test on HeLa, in the test with Hek293T and in the test with JEG-3 was “inactive” in each case. Besides, the Potency entry in the test with OV90, in the test with PA-1, in the test with SKOV3, in the test with Tov-21-G and in the test with Tov112D was “inactive” throughout.

With `C=C1C(=O)OC2CC(C)=C(C(C)CCCOC(C)=O)C(OC(=O)CC(C)CC)C12` (stereo not given), the Potency entry with C33A, with CAOV3, in the test on CASKI, with HeLa, in the test on OV90 and with Tov112D was “inactive” each time.

In the case of `Cc1cc(C)c2c(c1)C(N(Cc1cc(C(F)(F)F)cc(C(F)(F)F)c1)c1nnn(C)n1)CCCN2CC1CCC(C(=O)O)CC1` (stereo not given), the Potency result in the test with C33A, with CAOV3, with CASKI, in the test on Hek293T, with JEG-3 and with OV90 was “inactive” in each case. Also, the Potency entry in the test on Tov-21-G is “inactive”.

For the molecule `CCOC(=O)c1csc(Nc2ccc(Cl)cc2)n1`, the Potency entry in the test on C33A, in the test with CAOV3, with CASKI, in the test with HeLa, in the test with JEG-3 and in the test on OV90 was “inactive” each time. Moreover, the Potency result in the test with PA-1, in the test with SKOV3, in the test on Tov-21-G and in the test with Tov112D was “inactive” throughout.

`C=C1C(=O)OC2/C=C(\C)CC/C=C(\C=O)C(OC)C(OC(=O)C(C)CC)C12` (stereo not given): the Potency result in the test with C33A, with CAOV3, in the test on CASKI, with HeLa, in the test on JEG-3 and in the test with OV90 was “inactive” each time. In addition, the Potency result in the test on PA-1, in the test on SKOV3 and in the test on Tov112D was “inactive” each time.

`CC(=O)O[C@H]1[C@@]2(O)C[C@H](C)[C@H](OC(=O)c3ccccc3)[C@@H]2[C@@H](OC(=O)CO)[C@]2(OC(C)=O)C[C@H]3C(=O)C(C)(C)C[C@@H]3[C@@]1(C)[C@H]2OC(C)=O`: the Potency result with C33A, in the test with CAOV3, in the test with CASKI, in the test on HeLa, in the test on Hek293T and in the test with JEG-3 was “inactive” in each case. Also, the Potency result in the test on OV90, with PA-1, in the test on SKOV3, in the test on Tov-21-G and in the test on Tov112D was “inactive” throughout.

`Nc1nc(Cl)nc2c1ncn2C1OC(CO)C(O)C1F` (stereo not given): the Potency result in the test on C33A, in the test with HeLa and with OV90 was “inactive” in each case. Besides, the Potency is 0.631 µM (active) in the test on CAOV3, 3.98 µM (active) with CASKI, 3.55 µM (active) in the test on PA-1 and 398 nM (active) with Tov112D.

On to `N#Cc1cc(CN2CCC(Nc3ncnc4sc(Cl)cc34)CC2)ccc1F`, for which the Potency entry in the test on C33A, with CAOV3, in the test with CASKI, in the test with HeLa, with JEG-3 and in the test with Tov112D was “inactive” in each case.

As for `C[C@H](CN(C)C)Oc1nc(Nc2cc3cccc(Cl)c3cn2)cnc1C#N`, the Potency entry in the test on C33A, with CAOV3, in the test on CASKI, in the test on HeLa, in the test on JEG-3 and with OV90 was “inactive” throughout. Besides, the Potency entry with PA-1 and with Tov112D was “inactive” throughout. In the test with SKOV3, the Potency is 12.6 µM (active).

In the case of `CC(=O)O[C@H]1CC(C)(C)CC2[C@]13CO[C@@]21CCC2[C@@]4(C)CC[C@H](O[C@@H]5OC[C@H](O[C@@H]6O[C@H](CO)[C@@H](O)[C@H](O)[C@H]6O[C@@H]6OC[C@@H](O)[C@H](O)[C@H]6O)[C@H](O)[C@H]5O[C@@H]5O[C@H](CO)[C@@H](O)[C@H](O)[C@H]5O)[C@@](C)(CO)C4CC[C@@]2(C)[C@]1(C)C[C@H]3O` (stereo not given in full), the activity change, negative = cytotoxicity with C33A was -17.3% [at 11.6 µM]; with CAOV3 it was -0.697% [at 11.6 µM]; with CASKI, -20.7% [at 11.6 µM]; with HeLa, -3.76% [at 11.6 µM]; with JEG-3, -9.1% [at 11.6 µM]; in the test on SKOV3, -11.7% [at 11.6 µM].

With `C=C1C(=O)O[C@@H]2/C=C(/C)[C@@H](OC(C)=O)C/C=C(\C)C[C@@H](OC(=O)/C(=C/CO)CO)[C@@H]12`, the Potency entry with C33A, with CAOV3, in the test with CASKI, in the test on HeLa, with JEG-3 and in the test with OV90 was “inactive” throughout. In addition, the Potency entry in the test on PA-1, with SKOV3 and in the test on Tov112D was “inactive” in each case.

Turning to `Cc1cc2c(F)c(Oc3ncnn4cc(OCC(C)OC(=O)C(C)N)c(C)c34)ccc2[nH]1` (stereo not given), the Potency entry in the test on C33A, in the test on CAOV3, in the test with CASKI, in the test on Es-2, in the test on OV90 and in the test with PA-1 was “inactive” in each case. For the same molecule, the Potency entry in the test with SKOV3 and in the test with Tov-21-G was “inactive” each time.
